Bioassay records: PubChem, several laboratories
Mcl1 Bid PPI: Mcl-1/Bid interaction inhibition; Q07820; AID 1021; inhibition, % at 21.7 µM; TR-FRET Mcl-1/Bid-Dy647 peptide binding, 1536-well; 220,000 compounds, 0.97% hits;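 active = compounds that cut the binding signal by more than half at the single screening dose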;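 also: His-tagged Mcl-1 with europium anti-His antibody binding Bid BH3 peptide; 0% = Mcl-1 plus peptide wells and 100% = peptide-only wells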
Target sequence (Q07820 whole entry, looked up): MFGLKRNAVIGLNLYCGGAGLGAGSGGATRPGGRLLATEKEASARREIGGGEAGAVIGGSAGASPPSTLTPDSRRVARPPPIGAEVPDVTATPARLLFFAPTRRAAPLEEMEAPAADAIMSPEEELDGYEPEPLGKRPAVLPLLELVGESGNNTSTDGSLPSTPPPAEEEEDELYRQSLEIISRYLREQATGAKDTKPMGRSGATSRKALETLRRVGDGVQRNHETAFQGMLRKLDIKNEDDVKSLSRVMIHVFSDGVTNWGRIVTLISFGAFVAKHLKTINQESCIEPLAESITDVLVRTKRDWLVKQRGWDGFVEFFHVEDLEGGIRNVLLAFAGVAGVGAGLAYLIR
Mcl-1 Bim block: disrupts Bim peptide binding to human Mcl-1; 190,000 compounds, 0.1% hits; inhibition, % at 10 µM; Q07820; Bead-based flow cytometry, Bim peptide-Mcl-1 binding; AID 1009; in the data active = inhibition above about 40%;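 also: 0% = no compound tracer wells and 100% = peptide blocker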
MCL1-BIM inh: MCL1-BIM-BH3 interaction inhibition (human) | inhibition, % at 10.9 µM | 320,000 compounds, 0.68% hits | Q07820 | GST-MCL1 / FITC-Bim-BH3 fluorescence polarization;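 active = inhibition above the mean inhibition of all tested compounds plus 3 SD, set per campaign, cut at about 40% in these data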;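 also: 0% = DMSO wells and 100% = unlabeled Bim-BH3 peptide control; higher means more loss of mP so more displacement of Bim peptide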
Bcl-xL primary: blocks human Bcl-xL binding to Bim BH3 peptide; GST-Bcl-xL / FITC-Bim BH3 peptide fluorescence polarization; 320,000 compounds, 0.7% hits; Q07817; inhibition, % at 10.9 µM;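 active = inhibition above the mean of all tested compounds plus 3 SD, cutoff set per campaign, cut at about 30% in these data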;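 also: 0% = DMSO wells and 100% = unlabeled Bim-BH3 peptide competitor; inhibitors lower millipolarization by displacing the labeled peptide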
Target sequence (Q07817 whole entry, looked up): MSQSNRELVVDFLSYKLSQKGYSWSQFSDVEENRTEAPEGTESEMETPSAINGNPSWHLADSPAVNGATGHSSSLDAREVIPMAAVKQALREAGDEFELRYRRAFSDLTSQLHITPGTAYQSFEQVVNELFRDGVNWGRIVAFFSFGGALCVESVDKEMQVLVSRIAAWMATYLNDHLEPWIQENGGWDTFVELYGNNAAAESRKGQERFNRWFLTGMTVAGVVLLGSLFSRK
GLD-1 RNA inh: GLD-1-TGE RNA interaction inhibition (C. elegans). 320,000 compounds, 0.44% hits. Q17339. inhibition, % at 5.96 µM. purified GLD-1 + fluorescein TGE RNA, fluorescence polarization;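 active = percent inhibition above a per-plate cutoff, the plate mean of test compounds plus 3 SD, cut at about 30% in these data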;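 also: 0% = DMSO wells with GLD-1 and probe and 100% = wells lacking GLD-1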
Mcl1 Noxa PPI: disrupts binding of human Mcl-1 to Noxa peptide | Q07820 | TR-FRET Mcl-1/Noxa peptide binding, 2 h | inhibition, % at 21.7 µM | 220,000 compounds, 1.5% hits;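 active = compounds that cut the protein-peptide binding signal by more than 50% relative to plate controls in a single-dose test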;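 also: His-tagged Mcl-1 with rhodamine Noxa BH3 peptide and terbium anti-His antibody; 0% = Mcl-1 plus Noxa peptide wells and 100% = peptide-only wells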
Bcl-xL conf: Bcl-xL (human) inhibition, MCL1 counter-screen confirmation; shares compounds with MCL1-BIM inh; GST-Bcl-xL / FITC-Bim BH3 peptide FP binding; inhibition, % at 10.9 µM; 1,700 compounds, 54% hits; AID 2166;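 active = inhibition above a cutoff equal to the mean inhibition of all tested compounds plus 3 SD, cut at about 30% in these data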;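 also: 0% = DMSO wells and 100% = unlabeled Bim BH3 control peptide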
MCL1 inh confirm: MCL1-BIM-BH3 interaction inhibition, confirmation; shares compounds with MCL1-BIM inh; GST-MCL1 / FITC-Bim-BH3 fluorescence polarization; inhibition, % at 10.9 µM; 1,700 compounds, 61% hits; AID 2168;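 active = inhibition above the average of all tested compounds plus 3 SD, cut at about 40% in these data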;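 also: 0% = DMSO wells and 100% = unlabeled Bim-BH3 control peptide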
An asterisk follows results filed as active; nt = no result given; + = active, no number. Rows were chosen to be rich in hits. Some 2.3% of all compounds tested hit in one or more screens of this group.

SMILES	Mcl1 Bid PPI	Mcl-1 Bim block	MCL1-BIM inh	Bcl-xL primary	GLD-1 RNA inh	Mcl1 Noxa PPI	Bcl-xL conf	MCL1 inh confirm
C/C=C/C=C/[C@H]1Cc2cc(O)cc(O)c2O1	-146	nt	67*	60*	88*	56*	57*	83*
COc1ccccc1CN1CCC(CNS(=O)(=O)c2cc(-c3onc(C)c3C)ccc2OC)CC1	nt	nt	5	3	-14	nt	nt	nt
Cc1ccc(-c2nnc(SCC(=O)N/N=C/c3ccccc3C(=O)O)n2-c2ccccc2)cc1	4	0	-4	1	-1	-1	nt	nt
CC(C)CNC(=O)NC(=O)COc1ncnc2sccc12	-15	1	54*	14	7	-55	9	14
O=C(COC(=O)c1cnccn1)Nc1ncc(C(F)(F)F)cc1Cl	nt	nt	nt	nt	12	nt	nt	nt
COc1cc(O)c(C(C)=O)c(CC(=O)O)c1	-109	nt	41*	13	13	15	20	34
COc1ccc(S(=O)(=O)/N=C2/NC(=O)/C(=C\c3ccco3)S2)cc1	-26	-7	55*	28	-2	29	13	11
O=C(Nc1ccc(Nc2ccncc2)cc1)c1ccc(Nc2ccnc3ccc([N+](=O)[O-])cc23)cc1[N+](=O)[O-]	90*	nt	43*	-3	-7	80*	13	27
O=C1C=C(Nc2ccccc2O)c2ccccc2C1=O	-23	-1	100*	83*	99*	11	15	16
Cc1cc(C=C2C(=O)c3ccccc3C2=O)c(C)n1C	-27	1	71*	51*	26	32	34*	55*
CCOC(=O)COn1c(=O)c(-c2ccc(OC)c(OC)c2)[n+]([O-])c2ccccc21	1	-8	72*	14	5	35	18	13
c1ccc(-c2cc3ccccc3[nH]2)cc1	nt	nt	-13	3	4	nt	nt	nt
Cc1cc(C)c(S(=O)(=O)/N=C2\C=C(Nc3ccc(C(=O)O)cc3)C(=O)c3ccccc32)c(C)c1	nt	nt	31	24	12	nt	nt	nt
O=C(CSc1ccccc1F)NNC(=O)c1cncc(Br)c1	nt	nt	nt	nt	5	nt	nt	nt
OCCN1CCN(C(=S)Nc2ccccc2)CC1	-44	1	3	3	1	8	nt	nt
O=C(O)c1cc(S(=O)(=O)Nc2ccc(N3CCCCC3)cc2)ccc1Cl	-48	2	2	6	10	46	nt	nt
CC(=O)Nc1ccc(S(=O)(=O)N[C@@H](C)C(=O)OCC(=O)c2ccc(C)cc2)cc1	nt	nt	nt	nt	1	nt	nt	nt
COc1cccc(C(=O)N(c2ccc(OC)cc2OC)C2C=CS(=O)(=O)C2)c1 (stereo not drawn)	-21	-2	54*	61*	28	-1	5	3
O=C1CC(c2ccc(O)c(O)c2)Oc2c1ccc(O)c2O (stereo not drawn)	-86	nt	70*	15	6	106*	20	78*
Cc1ccc(/C=C/C(=O)Nc2cccc3cccnc23)o1	-7	1	84*	78*	68*	21	32*	40*
O=c1cc(-c2ccc(O)cc2)oc2c(O)c(O)c(O)c(O)c12	-28	nt	47*	10	-1	34	15	54*
COc1ccc(C2C=C(c3ccc(Br)s3)Nc3ncnn32)cc1OC (stereo not drawn)	-58	1	+	189*	146*	-6	140*	161*
CCOC(=O)CN1C(=O)S/C(=C\c2ccc(-c3cccc(C(=O)O)c3C)o2)C1=O	nt	nt	-4	0	1	nt	nt	nt
O=C(NCC(=O)N1CCN(c2ccccc2F)CC1)c1ccc(Br)o1	nt	nt	5	5	-4	nt	nt	nt
CCN1CCc2c(sc(N)c2C(N)=O)C1	-145	12	64*	61*	23	14	30	34
SMILES	Mcl1 Bid PPI	Mcl-1 Bim block	MCL1-BIM inh	Bcl-xL primary	GLD-1 RNA inh	Mcl1 Noxa PPI	Bcl-xL conf	MCL1 inh confirm
c1ccc(CCNc2nc3ccccc3n3nnnc23)cc1	0	1	5	8	6	12	nt	nt
CCOc1ccc(N(CC(=O)NCCSCc2ccco2)S(=O)(=O)c2ccc(C)cc2)cc1	nt	nt	0	-1	2	nt	nt	nt
CN1CCc2c(C#N)c(N3CCCCC3)nc(NCc3ccccc3)c2C1	-76	4	20	15	18	22	nt	nt
Oc1ccc(/C=N/N2CCCCC2)c(O)c1O	nt	nt	54*	38*	26	nt	12	6
COCCNC(=O)c1cc2nc3c(c(C(F)(F)F)n2n1)CCc1ccccc1-3	-7	0	49*	-3	1	-1	4	8
Cc1c(NC(=O)Nc2cc(F)c(F)cc2Cl)c(=O)n(-c2ccccc2)n1C	nt	nt	-4	1	-2	nt	nt	nt
O=C(CSc1ncnc2ccccc12)Nc1ccc2c(c1)OCCO2	-2	0	7	4	4	-8	nt	nt
CCc1ccc(NC(=O)c2noc3c2CCC3)cc1	7	-1	26	12	6	41	nt	nt
Cc1ccc(-c2cc(C(=O)OCC(=O)N(C)C3CCS(=O)(=O)C3)c3ccccc3n2)c(C)c1 (stereo not drawn)	-7	-2	-5	-10	3	12	nt	nt
c1csc(C2Nc3cccc4cccc(c34)N2)c1	-13	0	62*	61*	20	nt	25	22
Cc1c(N2C(=O)c3ccc4c5c(ccc(c35)C2=O)CC4)c(=O)n(-c2ccccc2)n1C	-26	0	52*	23	0	96*	33*	78*
COc1ccc(-n2cccc2/C=C2\C(=N)N3N=C(c4ccco4)SC3=NC2=O)cc1	81*	2	66*	7	0	87*	28	81*
COc1ccc(OC)c2[nH]c(=O)c(CCNS(=O)(=O)c3ccc(Cl)cc3)cc12	-9	-2	44*	1	-11	11	6	3
CCc1cc(=O)oc2cc(C)c(CN3CCCC(C)C3)c(O)c12 (stereo not drawn)	93*	1	47*	24	10	52*	25	18
COc1ccc(C(=O)OCC(=O)Nc2ncc([N+](=O)[O-])s2)cc1OC	nt	nt	74*	23	-2	nt	28	58*
CCOc1ccc(S(=O)(=O)N2CCCCC2)cc1NC(=O)Cc1cccs1	nt	nt	-13	-13	10	nt	nt	nt
COC(=O)c1ccc(N2NC(=O)/C(=C/c3ccc(-c4ccc(Cl)c(C(=O)O)c4)o3)C2=O)cc1	-82	2	nt	nt	nt	41	nt	nt
Cc1ccccc1-c1nnn(CC(=O)N(C)CC(=O)Nc2ccccc2C(F)(F)F)n1	nt	nt	-1	8	2	nt	nt	nt
COc1cc(CC(NC(C)=O)C(=O)NC2CCN(C(=O)Nc3ccccc3C)CC2)cc(OC)c1 (stereo not drawn)	nt	nt	1	1	-2	nt	nt	nt
Cc1cc2cc(NC(=O)c3ccco3)ccc2[nH]1	-17	-2	4	5	-4	9	nt	nt
COC(=O)c1cc2c(C)c(C)c3ccccn3c-2c1C(=O)OC	-19	2	115*	112*	86*	-6	71*	81*
